According to PubChem BioAssay:
Active and inactive are the calls of the source.

tested on: XIP peptide (Xip251-270) binding; assay: XIP fragment 251-270 binding compounds – biochemical, small-molecule microarray, fluorescence 635/667 nm, 0.1 µg/mL protein, primary screen (AID 1182); details: fluorescent protein binding, 635 nm, higher = more signal, called active from +8 up or from −8 down

| SMILES | composite z-score |
| --- | --- |
| CCOC(=O)[C@H](CC(C)C)NC(=O)CCC1CC(OC(=O)NCc2cccc3ccccc23)CC2(CCCC(COC(=O)NCCC(C)C)O2)O1 (stereo partly specified) | -0.299 (inactive) |
| CCOC(=O)[C@H](CC(C)C)NC(=O)CCC1CC(OC(=O)NCc2ccc3c(c2)OCO3)CC2(CCCC(COC(=O)NCc3cccc(C(F)(F)F)c3)O2)O1 (stereo partly specified) | 0.319 (inactive) |
| CO[C@H]1COC(=O)[C@@H](C)COC(=O)[C@@H](OCc2ccccc2)C=C[C@@H]1C | 0.224 (inactive) |
| Cc1ccc(S(=O)(=O)N[C@H]2COC(=O)CC=C[C@H](C)[C@@H](NS(=O)(=O)c3ccc(C)cc3)COC(=O)CC=C[C@@H]2C)cc1 | 0.127 (inactive) |
| CCOC(=O)[C@H](Cc1ccccc1)NC(=O)CCC1CC(OC(=O)NCCc2ccc(F)cc2)CC2(CCCC(COC(=O)NCCCN3CCCC3=O)O2)O1 (stereo partly specified) | 0.414 (inactive) |
| CCOC(=O)[C@H](CC(C)C)NC(=O)CCC1CC(OC(=O)NCCc2ccc(F)cc2)CC2(CCCC(COC(=O)NCCc3ccccc3OC)O2)O1 (stereo partly specified) | 0.742 (inactive) |
| C#CCCCON=C1C[C@@H](O)[C@@H](O)[C@@H]2[C@@H]3C(=O)N(c4ccc(F)cc4F)C(=O)[C@@H]3CC[C@@H]12 | 0.76 (inactive) |
| CC(C)CON=C1C[C@@H](O)[C@@H](O)[C@@H]2[C@@H]3C(=O)N(c4cccc(Oc5ccccc5)c4)C(=O)[C@@H]3CC[C@@H]12 | -0.347 (inactive) |
| COc1ccc(O[C@H]2C=C[C@@H](c3ccccc3)O[C@@H]2COC(=O)CCC(C)=NO[C@@H]2O[C@H](COC(C)=O)[C@@H](OC(C)=O)[C@H](OC(C)=O)[C@H]2OC(C)=O)cc1 | 0.427 (inactive) |
| C[C@H](ON=C1[C@H]2CCn3c(=O)n(-c4ccccc4)c(=O)n3[C@H]2[C@H](O)[C@@H]2O[C@H]12)c1cn([C@H](CO)Cc2ccccc2)nn1 | 2.76 (inactive) |
| COCOc1ccc(Br)cc1C(=O)[C@@H]1O[C@H]1c1cccc(OC)c1 | -0.0455 (inactive) |
| CCOC(=O)[C@H](Cc1ccccc1)NC(=O)CCC1CC(OC(=O)NCc2cccc3ccccc23)CC2(CCCC(COC(=O)NCCC(C)C)O2)O1 (stereo partly specified) | 0.646 (inactive) |
| COc1ccc(COC(=O)NN=C2C[C@@H](O)[C@@H](O)[C@@H]3[C@@H]4C(=O)N(c5cccc(Oc6ccccc6)c5)C(=O)[C@@H]4CC[C@@H]23)cc1 | -0.378 (inactive) |
| CCc1cc2c(nc1CC)CCN(CCC(C)=NO[C@H](C)c1cn([C@@H]3COC[C@H]3O)nn1)C2 | -0.171 (inactive) |
| O=C1[C@H]2[C@H]3[C@H](O)[C@H](O)CC(=NOCc4ccccc4)[C@@H]3CC[C@H]2C(=O)N1Cc1ccc2c(c1)OCO2 | 0.135 (inactive) |
| O=C1CCCC(C2=CCCCC2=O)C1 (stereo unspecified) | -0.273 (inactive) |
| O=C1[C@H]2[C@H]3[C@H](O)[C@H](O)CC(=NOC[C@@H](O)COCc4ccco4)[C@H]3CC[C@H]2C(=O)N1Cc1ccccc1 | -0.227 (inactive) |
| CCc1cc2c(nc1CC)CCN(CCC(C)=NOC[C@H]1O[C@H](c3ccccc3)C=C[C@@H]1Oc1ccc(OC)cc1)C2 | 0.248 (inactive) |
| CCOC(=O)[C@H](Cc1ccccc1)NC(=O)CCC1CC(OC(=O)NCCc2ccc(F)cc2)CC2(CCCC(COC(=O)NCCOC)O2)O1 (stereo partly specified) | 1.99 (inactive) |
| CC(C)[C@@H](OCc1ccccc1)[C@H](C)C=NOC[C@@H](O)COCc1ccco1 | -0.0277 (inactive) |
| CON=C[C@@H](NS(=O)(=O)c1ccc(C)cc1)[C@H](C)C=CCC(=O)OC | 0.212 (inactive) |
| COc1ccc(O[C@H]2C=C[C@@H](c3ccccc3)O[C@@H]2CON=C2[C@H]3CCn4c(=O)n(-c5ccccc5)c(=O)n4[C@H]3[C@H](O)[C@@H]3O[C@H]23)cc1 | -0.454 (inactive) |
| CO[C@@H]1COC(=O)[C@@H](C)NC(=O)CC=C[C@@H](C)[C@H](NS(=O)(=O)c2ccc(C)cc2)COC(=O)[C@H](C)NC(=O)CC=C[C@H]1C | 0.199 (inactive) |
| CO[C@H]1COC(=O)[C@@H](Cc2ccccc2)NC(=O)[C@@H](C)COC(=O)CCC[C@@H]1C | 0.0283 (inactive) |
| COC(=O)[C@H]1[C@@H](O)[C@@]2(O)c3ccccc3O[C@@]2(c2ccccc2)[C@@H]1c1ccccc1 | -0.759 (inactive) |
| CC(C)CON=C1C[C@@H](O)[C@@H](O)[C@@H]2[C@@H]3C(=O)N(Cc4ccc5c(c4)OCO5)C(=O)[C@@H]3CC[C@H]12 | 0.798 (inactive) |
